Experimental data taken from ChEMBL document CHEMBL1157539, “Thousands of chemical starting points for antimalarial lead identification” (Nature, 2010).

system: Plasmodium falciparum; assay: GSK_TCMDC: Inhibition of Plasmodium falciparum 3D7 in whole red blood cells, using parasite LDH activity as an index of growth. Test compounds present at 2uM; assay type: functional

Q: Which Inhibition does the source give for `CCCc1cc(=O)oc2cc(OC)c(C(=O)CC(C)C)c(OC)c12` here?
A: Its Inhibition is 81%.

Q: Which Inhibition does the source give for `CC(C)NCc1cccc(-c2ccc(NC(=O)c3ccc(F)cc3)cc2)c1.O=C(O)C(F)(F)F` here?
A: The Inhibition was 92%.

Q: `Cc1ccc(O)c(-c2cc(C(=O)Nc3ccc(S(=O)(=O)N4CCCCC4)cc3)[nH]n2)c1` was tested. Which Inhibition did it give?
A: The Inhibition was 94%.

Q: Which Inhibition does the source give for `O=C(Nc1ccc(Br)cc1)N1CCC(n2c(-c3ccccc3)nc3cccnc32)CC1` here?
A: The Inhibition was 90%.

Q: `COc1cccc2c1CCN(CCN1CCC(CNC(=O)c3ccc(-c4ccc(C#N)cc4)cc3)CC1)C2` was tested. Which Inhibition did it give?
A: Its Inhibition is 99%.

Q: With `Cc1ccc(O)c(Nc2c3c(c(C#N)c4nc5ccccc5n24)CCC3)c1` as the compound, how does the Inhibition read?
A: The Inhibition was 85%.

Q: How did the Inhibition turn out when `CN1CCC(N(Cc2ccc(-c3ccc(C(F)(F)F)cc3)nc2)C(=O)Cn2c(CCc3cccc(F)c3F)cc(=O)c3ccccc32)CC1.O=C(O)C(O)C(O)C(=O)O` was run?
A: The Inhibition was 91%.

Q: Which Inhibition does the source give for `CO/C(=C\C=C\c1cc2cc(Cl)c(Cl)cc2[nH]1)C(=O)NCCCN1CCN(c2cccc(OC)c2)CC1` here?
A: The Inhibition was 100%.

Q: For `CC(=O)N1c2ccccc2C(C)=CC1(C)C`, which Inhibition is on record?
A: The Inhibition was 97%.

Q: With `Cc1cnccc1/C=C/c1cccc(OCCCN2CCc3ccc(S(C)(=O)=O)cc3CC2)c1` as the compound, how does the Inhibition read?
A: Its Inhibition is 92%.

Q: Which Inhibition does the source give for `O=C(NC1CCCCN(Cc2ccccc2O)C1)c1ccc(Cl)c(Cl)c1.O=C(O)C(F)(F)F` (stereo not given) here?
A: Its Inhibition is 96%.

Q: With `COc1ccc2nccc([C@@H](O)CN3CCC(NC(=O)c4ccc(OC)c(N)c4)CC3)c2c1.CS(=O)(=O)O` as the compound, how does the Inhibition read?
A: The Inhibition was 93%.

Q: Which Inhibition does the source give for `COc1cc(C(C)C)nc2ccc(NC(=O)c3ccc(C(=O)Nc4ccc5nc(C(C)C)cc(OC)c5c4)cc3)cc12` here?
A: The Inhibition was 95%.

Q: `CCc1c(C)c(C#N)c2nc3ccccc3n2c1NCc1ccco1` was tested. Which Inhibition did it give?
A: The Inhibition was 99%.

Q: Which Inhibition does the source give for `COc1ccc(S(=O)(=O)N(CCCN2CCN(C)CC2)Cc2csc(-c3ccc(CNCc4ccccc4)cc3)n2)cc1.O=C(O)C(F)(F)F` here?
A: The Inhibition was 88%.

Q: For `O=C(NCC(c1ccc(C(F)(F)F)cc1)N1CCCC1)c1cc(-c2ccncc2)c(-c2cccc(O)c2)o1.O=C(O)C(F)(F)F` (stereo not given), which Inhibition is on record?
A: The Inhibition was 95%.

Q: With `CC(C)(C)c1cc(Cn2ccnc2)cc(C(C)(C)C)c1O` as the compound, how does the Inhibition read?
A: The Inhibition was 85%.

Q: Which Inhibition does the source give for `O=C(C=Cc1ccc(Cl)c(Cl)c1)NCCCCCN1CCC(CCCNS(=O)(=O)c2cccc(C(F)(F)F)c2)CC1` here?
A: The Inhibition was 100%.

Q: `Cc1ncccc1C(=O)Nc1cccc(-c2cccc(-c3nc4cccc(C)c4[nH]3)c2)c1` was tested. Which Inhibition did it give?
A: Its Inhibition is 93%.

Q: With `Cc1cc(N/N=C/c2cccc([N+](=O)[O-])c2)c2cc(F)ccc2n1` as the compound, how does the Inhibition read?
A: Its Inhibition is 100%.

Q: How did the Inhibition turn out when `Cc1cc(NCCC(=O)NCCc2ccccc2)nc(NCCc2ccc(F)cc2)n1.O=C(O)C(F)(F)F` was run?
A: The Inhibition was 92%.

Q: Which Inhibition does the source give for `O=C(/C=C/c1ccc(Cl)c(Cl)c1)NCCCCCN1CCC(NC(=O)Nc2cc(Cl)ccc2Cl)CC1` here?
A: Its Inhibition is 99%.

Q: With `CN1CCC(N2CCN(Cc3ccc(-c4cccc(-c5nc6cc(F)ccc6[nH]5)c4)cc3)CC2)CC1.O=C(O)C(F)(F)F` as the compound, how does the Inhibition read?
A: The Inhibition was 100%.

Q: For `Cl.c1ccc(Oc2ccc(Nc3ccnc(Nc4ccc5cn[nH]c5c4)n3)cc2)cc1`, which Inhibition is on record?
A: Its Inhibition is 94%.

Q: Which Inhibition does the source give for `O=C(Nc1ccccc1-c1ccccc1)C1CCCN1C(=O)Nc1ccc(Cl)cc1` (stereo not given) here?
A: The Inhibition was 96%.

Q: For `CC1(C)NC(N)=NC(=N)N1OCc1cc(Cl)c(Cl)cc1CON1C(=N)N=C(N)NC1(C)C`, which Inhibition is on record?
A: Its Inhibition is 98%.

Q: `O=C(Nc1ccc(CN2CCOCC2)cc1)c1ccc(-c2cc(Cl)ccc2Cl)o1` was tested. Which Inhibition did it give?
A: Its Inhibition is 100%.

Q: With `C=CCN1C(=O)C(C(C)=O)=C(O)C1c1ccccc1` (stereo not given) as the compound, how does the Inhibition read?
A: Its Inhibition is 93%.

Q: How did the Inhibition turn out when `CCCCCCCN1CCC(CCNc2ccnc3ccc(OC)cc23)CC1` was run?
A: The Inhibition was 84%.

Q: How did the Inhibition turn out when `COc1cc2c(cc1C(F)(F)F)N(C(=O)Nc1cc(F)c(F)c(-c3cccnc3)c1)CC2` was run?
A: Its Inhibition is 90%.

Q: `Cn1ccnc1-c1nc2ccccn2c1NCC(=O)Nc1ccccc1N1CCCCC1` was tested. Which Inhibition did it give?
A: Its Inhibition is 85%.

Q: With `O=C(O)C(F)(F)F.c1ccc(-c2ccc(CNCc3ccc(-c4cccc(-c5nc6ccccc6[nH]5)c4)cc3)s2)nc1` as the compound, how does the Inhibition read?
A: The Inhibition was 98%.

Q: How did the Inhibition turn out when `Oc1ccc2[nH]c(-c3cccc(F)c3)nc2c1CN1CCC(N2CCCC2)CC1` was run?
A: Its Inhibition is 100%.

Q: How did the Inhibition turn out when `Cc1cccc2nc(-c3ccc(-c4ccc(CNCc5ccc(S(C)(=O)=O)cc5)cc4)cc3)[nH]c12.O=C(O)C(F)(F)F` was run?
A: The Inhibition was 93%.

Q: Which Inhibition does the source give for `Cc1[nH]n(-c2cccc(Cl)c2)c(=O)c1-c1ccc(Cl)cc1` here?
A: The Inhibition was 99%.

Q: For `C#CCNCc1ccc(-c2cccc(-c3nc4cccc(C)c4[nH]3)c2)cc1.O=C(O)C(F)(F)F`, which Inhibition is on record?
A: The Inhibition was 100%.

Q: For `O=c1c2ccc(F)cc2sn1-c1ccc(Cl)cc1`, which Inhibition is on record?
A: The Inhibition was 98%.

Q: `COc1cc2nccc(Nc3ccc(Oc4ccccc4)cc3)c2cc1OC.Cl` was tested. Which Inhibition did it give?
A: Its Inhibition is 100%.

Q: For `Cn1cccc1CCNCc1ccc(-c2cccc(-c3nc4ccccc4[nH]3)c2)cc1.O=C(O)C(F)(F)F`, which Inhibition is on record?
A: The Inhibition was 88%.

Q: With `COc1ccc2nccc([C@@H](O)CN3CCC(NCc4cc5cccc(O)c5[nH]4)CC3)c2c1.O=C(O)C(=O)O` as the compound, how does the Inhibition read?
A: The Inhibition was 100%.
